Screen size: about 310,000 compounds; about 14,000 (4.5%) showed an effect of 50% or more. Effects have a minus sign here. The list comes from a sample in which strong results are over-represented; it also holds similar structures and randomly drawn compounds.
target: human ether-à-go-go-related gene (hERG) potassium channel (human, UniProt Q12809); assay: primary screen, population patch clamp on CHO cells stably expressing hERG; higher = less effect of the substance
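Also: peak tail current of the secondary pulse compared with the same well before compound.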

Chain of human ether-à-go-go-related gene (hERG) potassium channel (Q12809 whole entry, looked up): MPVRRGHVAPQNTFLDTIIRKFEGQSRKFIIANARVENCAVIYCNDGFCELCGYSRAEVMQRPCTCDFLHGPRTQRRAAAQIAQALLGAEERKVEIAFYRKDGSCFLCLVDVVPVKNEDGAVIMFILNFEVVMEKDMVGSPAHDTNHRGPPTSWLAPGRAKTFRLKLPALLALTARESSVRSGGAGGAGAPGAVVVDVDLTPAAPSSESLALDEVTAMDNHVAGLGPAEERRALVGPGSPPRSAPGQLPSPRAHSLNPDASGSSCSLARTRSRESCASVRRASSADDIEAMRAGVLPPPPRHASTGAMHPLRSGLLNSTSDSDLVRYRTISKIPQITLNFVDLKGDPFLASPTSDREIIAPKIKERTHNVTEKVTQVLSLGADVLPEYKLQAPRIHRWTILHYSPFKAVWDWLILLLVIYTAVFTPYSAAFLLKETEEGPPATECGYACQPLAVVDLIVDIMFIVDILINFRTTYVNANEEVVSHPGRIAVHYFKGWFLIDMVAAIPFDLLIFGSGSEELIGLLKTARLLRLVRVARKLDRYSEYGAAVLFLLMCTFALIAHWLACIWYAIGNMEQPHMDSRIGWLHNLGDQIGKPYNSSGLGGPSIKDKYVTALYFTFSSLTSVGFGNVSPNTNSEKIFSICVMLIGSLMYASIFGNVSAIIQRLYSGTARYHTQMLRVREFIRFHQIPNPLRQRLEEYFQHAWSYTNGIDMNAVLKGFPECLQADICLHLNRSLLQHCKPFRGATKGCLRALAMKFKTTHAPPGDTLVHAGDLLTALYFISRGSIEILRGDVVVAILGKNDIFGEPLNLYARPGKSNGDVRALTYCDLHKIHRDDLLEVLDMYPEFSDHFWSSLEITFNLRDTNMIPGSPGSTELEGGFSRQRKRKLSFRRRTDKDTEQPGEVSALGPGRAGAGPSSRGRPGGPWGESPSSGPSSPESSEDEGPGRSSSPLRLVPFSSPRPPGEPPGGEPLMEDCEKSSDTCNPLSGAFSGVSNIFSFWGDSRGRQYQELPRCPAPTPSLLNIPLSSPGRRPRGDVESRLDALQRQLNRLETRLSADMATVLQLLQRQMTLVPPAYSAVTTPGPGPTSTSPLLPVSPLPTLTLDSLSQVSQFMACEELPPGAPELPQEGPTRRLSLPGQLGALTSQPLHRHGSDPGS

| SMILES | hERG current change (%, negative = inhibition) at 10uM [%] |
| --- | --- |
| COc1ccc([N+](=O)[O-])cc1NS(=O)(=O)c1ccccc1 | 8.94 |
| CCOC(=O)c1cc(C(=O)Nc2sc3c(c2C#N)CCCC3)nn1C | 12.4 |
| CCN1C(=O)/C(=C/c2ccc3c(c2)CCN3CCCCl)C(=O)NC1=S | -3.76 |
| COc1cccc(CN2CCC(n3nccc3NC(=O)CCCc3ccccc3)CC2)c1O | -75.9 |
| O=C(Nc1cccc(-n2cccn2)c1)C1CCCN(Cc2cccc(F)c2F)C1 (stereo not shown) | -17.8 |
| COc1cc(CNCCCN2CCOCC2)cc(Br)c1OCc1ccc(Cl)cc1.Cl | -35.5 |
| CC1(C)CC(=O)/C(=C(\O)CCCN2C(=O)c3ccccc3C2=O)C(=NCCO)C1 | 11.7 |
| O=C(CSc1nnnn1-c1cccc(F)c1)Nc1nc2ccccc2s1 | 8.36 |
| CCc1onc(C)c1C(=O)Nc1ccc(N2CCOCC2)cc1 | 15 |
| COc1ccccc1N1CCN(C(=O)C(C)N(c2ccccc2)S(C)(=O)=O)CC1 (stereo not shown) | 5.64 |
| COc1ccc(/C=C(\C#N)C(=O)OCC(=O)Nc2ccc(C(C)(C)C)cc2)cc1 | 0.425 |
| COc1ccccc1/C=C/CN1CCN(Cc2ccc(C)o2)C(CCO)C1 (stereo not shown) | -12 |
| C=CCn1cc(C(=O)OC)c(=O)c2cc(S(=O)(=O)N3CCC(C)CC3)ccc21 | -39 |
| O=C1CC2(CCCCC2)Oc2ccc(O)cc21 | -11.8 |
| COc1ccc(S(=O)(=O)Nc2ccc3oc(C)c(C(C)=O)c3c2)cc1 | 12 |
| CN1CCNC(=O)C1CC(=O)NCCC1=CCCCC1 (stereo not shown) | 18.2 |
| CC(C)OP(=O)(OC(C)C)C(NC(=O)c1ccccc1)C(N)=O (stereo not shown) | -3.65 |
| CCOc1ccc2nc(NCCNC(=O)c3cc(OC)c(OC)c(OC)c3)c(C#N)cc2c1 | 5.24 |
| N#Cc1nc(COc2cccc(Cl)c2)oc1NCc1ccco1 | -16.8 |
| CC1(C)Cc2c(cnn2-c2cccc(F)c2)C(NC(=O)c2cc[n+]([O-])cc2)C1 (stereo not shown) | -37.3 |
| CCn1cc(C(=O)N2CCN(c3ccccc3F)CC2)c(=O)c2ccc(C)nc21 | -5.94 |
| CC1CCc2sc(C(=O)NC3CCN(Cc4ccccc4)CC3)cc2C1 (stereo not shown) | -54.1 |

| SMILES | hERG current change (%, negative = inhibition) at 10uM [%] |
| --- | --- |
| O=[N+]([O-])c1cccc(N(CC2CO2)S(=O)(=O)c2ccccc2)c1 (stereo not shown) | -5.4 |
| Cc1ccccc1NC(=S)NC(NC(=O)CF)C(Cl)(Cl)Cl (stereo not shown) | 2.77 |
| CC(C)(C)c1ccc(C(=O)N2CCN(c3ccc(N4CCOCC4)nn3)CC2)cc1 | -49.3 |
| CCc1ccc(S(=O)(=O)Nc2c(NC3CCCCC3)c3ccccc3oc2=O)cc1 | -3.7 |
| S=C(NCCCN1CCOCC1)Nc1ccc(-c2nc3ccccc3[nH]2)cc1 | -11.7 |
| Cc1ccc(OCCC(=O)OCC(=O)c2c(N)n(CC(C)C)c(=O)n(C)c2=O)cc1 | -71.9 |
| CC(C(=O)NCc1ccccc1)N1CCN(c2ccc(F)cc2)CC1 (stereo not shown) | -18.9 |
| COc1ccc(NC(=O)COC(=O)c2n[nH]c3ccccc23)c(OC)c1 | -4.2 |
| COc1ccc(-n2c(Cc3ccccc3)nnc2SCc2ccc([N+](=O)[O-])cc2)cc1 | -68.4 |
| OCCOCCNc1ncnc2c1cnn2-c1ccccc1 | 9.79 |
| CC(=O)Nc1cccc(C(=O)Nc2ccc(S(=O)(=O)NC3=NCCCCC3)cc2)c1 | 17 |
| O=C(NN1CCOCC1)c1cn(-c2ccccc2)nc1-c1cccs1 | -1.47 |
| O=C(NCc1ccco1)c1ccc2c(=O)n(CC3CCCO3)c(=S)[nH]c2c1 (stereo not shown) | -1.68 |
| CCOC(=O)c1ccccc1NC(=O)c1cn(-c2ccc(C)c(C)c2)c(=O)c2ccccc12 | -2.12 |
| COc1ccc(S(=O)(=O)Cc2ccc(C(=O)NCC(OC)OC)o2)cc1 | 17.4 |
| O=C(CSCc1ccccn1)Nc1ccccc1 | 1.85 |
| COc1ccc(CNC(=O)CCCOc2cc(=O)n(C)c3ccccc23)cc1 | -19.2 |
| Cc1ccc(S(=O)(=O)Nc2ccc(-c3nc4ccc(C)cc4s3)cc2)cc1 | 2.32 |
| Cc1cc(Cl)c(S(=O)(=O)Nc2ccc(Cl)cn2)cc1OCC(N)=O | -2.03 |
| Cc1ccccc1CSCCNC(=O)c1ccc(Cl)c(S(=O)(=O)N2CCOCC2)c1 | -42.2 |
| COc1ccc(Nc2cc(C(=O)NCCCN3CCN(C)CC3)c3ccccc3n2)cc1 | 2.72 |
| CC(C)c1csc(CN2CCN(Cc3ccc(F)c(F)c3)C(CCO)C2)n1 (stereo not shown) | -19.3 |

| SMILES | hERG current change (%, negative = inhibition) at 10uM [%] |
| --- | --- |
| CCN(CC)CC(=O)N1c2ccccc2Sc2ccccc21 | 1.42 |
| CC(C)(C)c1ccc(NC(=O)COc2ccc(-n3ccnc3)cc2)cc1 | -56.5 |
| COc1ccc(C(=O)NCc2ccc3c(c2)OCO3)cc1S(=O)(=O)N(C)Cc1ccccc1 | -12.3 |
| OCCNc1c2c(nc3ccccc13)CCCC2 | -39 |
| Cc1c(C(=O)NNC(=O)c2ccncc2)oc2ccc(Br)cc12 | -68.5 |
| O=C(Nc1ccncc1)c1ccc2c(c1)OCCO2 | 11.8 |
| COC(=O)c1ccc(-c2noc(CN(Cc3nccn3C)C(C)C)n2)cc1 | -37 |
| CCn1c(/C=C/Nc2ccccc2)[n+](CC)c2ccc(C(=O)OCC(F)(F)F)cc21.[I-] | -81.6 |
| C/C(=N\NC(=O)c1c(Br)c(C)nn1C)c1cccc(NC(=O)C2CCC2)c1 | -19.4 |
| Cc1ccnc(NC(=O)CNC(=O)c2ccc3ccccc3c2)c1 | -12.5 |
| O=C(CS(=O)(=O)c1ccc(F)cc1)Nc1nnc(-c2cccs2)o1 | 13.3 |
| CCOc1ccc(OCC)c(NC(=O)C2CCN(c3ncccn3)CC2)c1 | -30 |
| COCCN1CCN(Cc2nc(Cc3ccc(OC)c(OC)c3)no2)CC1 | 3.84 |
| COc1cccc(NC(=O)CSc2nc3c(sc4ccccc43)c(=O)n2CCCN2CCCC2)c1 | -69.8 |
| COc1ccc(NC(=S)N/C(=N/CS(=O)(=O)c2ccccc2)c2ccccc2)cc1 | -53 |
| CSc1nc2ccccc2n1Cc1cccc([N+](=O)[O-])c1 | -44.8 |
| c1ccc(-c2nnc(OCc3cccnc3)c3ccccc23)cc1 | -83.2 |
| CC1CCC(NC(=O)CNC(=O)c2cccs2)CC1 (stereo not shown) | 7.33 |
| O=C(c1ccc(COc2ccccc2Cl)o1)N1CCN(c2ccccc2)CC1 | -24.1 |
| CC1(C)Cc2c(c(N3CCOCC3)nc3sc4c(NN)ncnc4c23)CS1 | -5.43 |
| CCc1ccccc1NC(=O)COc1cccc(-n2cnnn2)c1 | -8.5 |
| Cl.O=C(COc1ccc(Cl)cc1Cl)NCCCn1ccnc1 | -38.6 |

| SMILES | hERG current change (%, negative = inhibition) at 10uM [%] |
| --- | --- |
| CC(C)N(Cc1nnc(-c2ccc(Cl)cc2)o1)C(=O)c1cc2ccccc2o1 | -40.1 |
| O=C(Nc1ccc2c(c1)OCO2)N1CCN(c2ccccc2Cl)CC1 | -32.3 |
| Cc1ccc(-n2[nH]c(C)c(C=Nc3cc(C)ccn3)c2=O)cc1 | -1.12 |
| O=S(=O)(CCc1nc2ccccc2o1)c1ccc(Cl)cc1 | -7.14 |
| CC1Oc2cc3c(-c4c(O)cc(O)c5c(O)c6c(cc45)OC(C)C(C)C6=O)c(O)cc(O)c3c(O)c2C(=O)C1C (stereo not shown) | 10.8 |
| COc1ccc(N2CCN(CCNC(=O)Nc3ccc([N+](=O)[O-])cc3OC)CC2)cc1 | -17.1 |
| C/C=C(/C)C(=O)O[C@@H]1c2cc3c(c(OC)c2-c2c(cc(OC)c(OC)c2OC)[C@@H](OC(C)=O)[C@@H](C)[C@H]1C)OCO3 | 4.78 |
| CC(C)c1ccc(N=C2N=C(N)c3ccccc32)cc1 | -59.2 |
| COCC(=O)N(C)c1nnc(-c2ccc([N+](=O)[O-])cc2)s1 | 6.65 |
| COc1cccc(C(=O)Nc2ccccc2C(=O)NC2CC2)c1 | 0.677 |
| COc1ccc(OCCOC(=O)c2cc(S(=O)(=O)N3CCOCC3)c(Cl)cc2Cl)cc1 | -17.7 |
| Cc1nc(NCCN2CCOCC2)c2oc3ccccc3c2n1.Cl | -31.5 |
| Cc1ccc(-n2[nH]c(C)c(C=NCc3ccncc3)c2=O)cc1 | -54.5 |
| Cc1cc(C)n2nc(C(=O)OCC(=O)Nc3ccc4c(c3)OC(F)(F)O4)nc2n1 | -63.8 |
| CCCN1CCN(C(=O)Nc2ccc(OCC)cc2)CC1 | -1.93 |
| COCCN(Cc1cc2cc3c(cc2nc1Cl)OCO3)C(=O)c1ccc(C)cc1 | -53.2 |
| Cc1ccc(CNc2ncc(-c3ccccc3)n2C)o1.O=C(O)C(=O)O | -37 |
| COc1cc(CN2CCCC(CO)(Cc3cccc(Cl)c3)C2)cc2c1OCO2 (stereo not shown) | -68.1 |
| COc1ccc(Cc2noc(CN3CCN(C4CCc5ccccc5C4)CC3)n2)cc1OC (stereo not shown) | -68.8 |
| CCOC(=O)c1c(CN2CCOCC2)n(-c2ccccc2)c2ccc(O)cc12 | -69.2 |
| Cc1[nH]c2ccccc2c1C(=O)CN1CCSCC1 | 5.84 |
| CCc1nnc(NC(=O)CSc2nnc(-c3ccoc3C)n2-c2ccccc2)s1 | -3.54 |

Source: article PMC4336329 (PLoS ONE, 2015)
